Screen size: about 50,000 compounds; about 800 (1.6%) showed an effect of 50% or more. This is one part of a sample in which strong results are shown more often than they occur.

Sequence of Bcl-2-like protein 10 (Homo sapiens) (Q9HD36 whole entry, looked up): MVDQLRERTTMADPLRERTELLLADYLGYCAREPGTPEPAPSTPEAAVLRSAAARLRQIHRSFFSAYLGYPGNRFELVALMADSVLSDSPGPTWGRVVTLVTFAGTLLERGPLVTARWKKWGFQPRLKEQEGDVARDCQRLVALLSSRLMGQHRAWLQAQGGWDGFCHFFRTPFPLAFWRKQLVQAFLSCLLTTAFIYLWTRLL

This test has as its target Bcl-2-like protein 10 (Homo sapiens) (UniProt Q9HD36). The test can be described thus: Phenotype converters, Bcl-B/TR3 peptide binding displacement, primary biochemical FP (AID 1240).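 Also: 0% = Bcl-B with tracer peptide and DMSO and 100% = tracer peptide lacking Bcl-B.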 The conditions noted are these: GST-Bcl-B / FITC-TR3 peptide fluorescence polarization; stronger effect = higher value; compound at 3.75 mg/L.
With `O=c1c2ccccc2nc(/C=C/c2c[nH]c3ccccc23)n1-c1cccc([N+](=O)[O-])c1`, the displacement turned out to be -2.2%.

For the compound `Cc1cccn2c(=O)c(C=O)c(N3CCCCC3)nc12`, the displacement was 3.9%.

Take `O=c1c(-c2nc3ccccc3s2)coc2cc(OCc3ccc([N+](=O)[O-])cc3)ccc12`: the displacement is 6.2%.

In the case of `COc1ccc(N2C(=O)NC(=O)/C(=C/c3ccc(I)o3)C2=O)cc1`, the displacement was 3.6%.

In the case of `Cc1cc(NS(=O)(=O)c2ccc(N/C=C/C(=O)c3cccs3)cc2)nc(C)n1`, the displacement was 2.1%.

For the compound `CCOC(=O)c1c(NC(C)=O)sc(I)c1-c1ccccc1`, the displacement is 0.8%.

`Nc1ccc(C(=O)Nc2cccc(O)c2)cc1`: the displacement is 11.4%.

For `CC(C)(C)c1cc(C2=C(Cl)C(=O)c3ccccc3C2=O)cc(C(C)(C)C)c1O`, the displacement was 6.9%.

On to `COc1ccc(N2C(=O)NC(=O)/C(=C/c3ccc(-c4ccc([N+](=O)[O-])cc4C)o3)C2=O)cc1`, for which the displacement was determined as 13.6%.

For the compound `CCn1nnnc1-c1ccc(OC)c(S(=O)(=O)Nc2ccc(Cl)cc2)c1`, the displacement amounted to 9.3%.

As for `O=C(CCCN1C(=O)/C(=C\c2cccs2)SC1=S)Nc1ccccc1O`, the displacement stood at 10.6%.

Regarding `CCc1cc(C)cc(OCCn2cc(/C=C3/SC(=S)NC3=O)c3ccccc32)c1`, the displacement came out at 78.8%.

As to `CCOC(=O)C1=C(O)/C(=C/c2ccc(F)cc2)SC1=Nc1ccccc1`, the displacement came out at -10.3%.

Take `COc1cc(/C=c2\sc3nc4ccccc4n3c2=O)cc(I)c1OCC(=O)O`: the displacement turned out to be -4.2%.

For `Cc1ccc(N2C(=O)NC(=O)/C(=C\c3ccsc3)C2=O)cc1`, the displacement is 66.1%.

Consider `COc1cc(C=C2C(=O)N(C)C(=O)N(C)C2=O)ccc1OC(C)c1ccccc1` (configuration not stated), for which the displacement turned out to be 120%.

Consider `COc1ccc(/C=C(/C#N)c2nc(-c3ccc(Br)cc3)cs2)cc1OC`, for which the displacement worked out at 101%.

`COc1ccc(N/C(C)=C/C(=O)c2ccc(Cl)cc2)c(OC)c1`: the displacement was 0.8%.

For `Cc1[nH]n(-c2ccc([N+](=O)[O-])cc2)c(=O)c1C=NC1CCCCC1`, the displacement was -1.9%.

`Cc1cc(/C=C2\C(=O)NC(=S)N(c3cccc(Cl)c3Cl)C2=O)c(C)n1C`: the displacement came out at 0.8%.

`O=C(NC(=S)Nc1ccc(-c2nc3ncccc3o2)cc1)c1ccco1`: the displacement was 112%.

On to `COC(=O)CCN1C(=O)/C(=C/c2ccc(OCc3ccc(Cl)cc3)c(OC)c2)SC1=S`, for which the displacement amounted to 24.7%.

In the case of `CCOc1cc(/C=C2/SC(=S)N(CC)C2=O)cc(Br)c1OCCOc1cccc(OC)c1`, the displacement amounted to 92.3%.

`CC(=O)NC1=NC(=O)/C(=C\c2ccccc2C)S1`: the displacement amounted to -6.5%.

With `C[C@@H]1O[C@@H](Nc2ccc(Cl)cc2[N+](=O)[O-])[C@H](O)[C@H](O)[C@H]1O`, the displacement was 54.7%.

With `O=C1c2ccccc2C(=O)c2c1cccc2S(=O)(=O)Nc1ccc(Cl)cc1`, the displacement was 9.5%.

As to `CCc1ccccc1NC(=O)/C(C#N)=C\c1ccc(Sc2ccccc2)o1`, the displacement is -12.2%.

Regarding `COc1ccc(-c2cc(C(F)(F)F)n3nc(C(N)=O)c(Cl)c3n2)cc1OC`, the displacement was determined as 33.4%.

With `Cc1ccc(N2C(=O)NC(=O)/C(=C\c3ccc(C)s3)C2=O)cc1`, the displacement stood at 13.4%.

For `C/C(=N\N1CCN(c2ccccc2)CC1)c1ccc(F)cc1`, the displacement is -8.7%.

For the compound `O=c1c(-c2ccccc2)coc2cc(OCc3ccccc3Cl)ccc12`, the displacement came to 20.7%.

As for `O=C(Nc1nccs1)c1ccc2c(c1)OCO2`, the displacement is 32.1%.

In the case of `COc1ccc(/C=C2\C=C(c3ccc(Br)cc3)OC2=O)cc1[N+](=O)[O-]`, the displacement is 70%.

With `O=C1C(Cl)=C(N2CCOCC2)C(=O)C(Cl)=C1/C=C/N1CCOCC1`, the displacement was 24.3%.

On to `Cc1cccc(N2C(=O)S/C(=C/c3cccc([N+](=O)[O-])c3)C2=O)c1`, for which the displacement is 14.3%.

With `O=C1OC(c2cccc(Cl)c2)=N/C1=C\c1ccc(OC(=O)c2cccc([N+](=O)[O-])c2)cc1`, the displacement was determined as 71.9%.

For `O=C1C(=Cc2ccc(-c3ccccc3[N+](=O)[O-])o2)C(=O)c2ccccc21`, the displacement was found to be -3.3%.

Turning to `O=C(NC1CCN(Cc2ccccc2)CC1)c1ccc(F)cc1`, the displacement is 2.6%.

For `COc1ccc(NC(=O)CN(c2ccc(Cl)cc2)S(C)(=O)=O)c(OC)c1`, the displacement was 10.7%.

In the case of `CC(C)CC(NC(c1ccccc1)(c1ccccc1)c1ccccc1)C(=O)O` (configuration not stated), the displacement is 8.9%.

For `CCOc1ccccc1NC(=O)c1cc(C(=O)OC)cc([N+](=O)[O-])c1`, the displacement was determined as -7.1%.

Regarding `COc1ccc(N=C2NC(=O)/C(=C/c3ccc(N(C)C)cc3)S2)cc1`, the displacement worked out at 84.9%.

With `O=C1NN(c2ccc(Cl)cc2)C(=O)/C1=C\c1ccc(-c2ccc(Cl)c(C(=O)O)c2)o1`, the displacement came out at 22.1%.

For `O=c1[nH]c(=O)n(-c2cccc(Br)c2)c(O)c1/C=C1\C=Nc2ccccc21`, the displacement is 33.4%.

For the compound `Cc1n[nH]c(C)c1Sc1ccccc1N=Cc1cc(Cl)cc([N+](=O)[O-])c1O`, the displacement is 117%.

Regarding `O=C(CSc1nnc(-c2ccccc2)c(-c2ccccc2)n1)Nc1nccs1`, the displacement was 4.6%.

Take `CCOC(=O)c1c(NC=O)sc2c1CCC2`: the displacement was -2.1%.

Consider `COc1ccc(C2CC(C(F)(F)F)n3ncc(C(=O)Nc4ccc(F)cc4F)c3N2)cc1OC` (configuration not stated), for which the displacement was -1.7%.

Take `C=CCOc1ccc(/C=C2\C(=O)C(C(=O)OC)=C(C)N2c2ccc(F)cc2)cc1`: the displacement was determined as 127%.

`CCOC(=O)C1=C(O)/C(=C/c2ccc(N(C)C)cc2)SC1=Nc1ccc([N+](=O)[O-])cc1`: the displacement was 15.5%.

Turning to `COC(=O)c1cc(-c2ccc(Br)cc2)nc2ccccc12`, the displacement amounted to 0%.

On to `Cc1ccc([N+](=O)[O-])cc1S(=O)(=O)N1CCOCC1`, for which the displacement was 5.1%.

`Cc1c(NC(=O)c2cccs2)cccc1-c1nc2ncccc2o1`: the displacement was 3.8%.

As for `COc1ccc(C(=O)/C=C/c2ccc(/C=C/C(=O)c3ccc(OC)cc3)cc2)cc1`, the displacement is 19.1%.

For the compound `O=C(c1cccc(F)c1)N1CCN(c2ccc([N+](=O)[O-])cc2)CC1`, the displacement was 118%.

Take `COc1ccc(C(=O)NNC(=O)c2cccc(C)c2)c(OC)c1`: the displacement is 3.3%.

On to `O=C1/C(=C/c2ccco2)SC(=S)N1c1ccc(F)cc1`, for which the displacement was determined as 7.9%.

Turning to `O=C(Nc1ccc2c(c1)OCO2)c1ccccc1[N+](=O)[O-]`, the displacement is -5.9%.

On to `COc1ccc(NC(=O)Nc2ccccc2C(F)(F)F)cc1`, for which the displacement was 8.4%.

For the compound `CCC1=NN(C(=O)c2ccncc2)C(O)(c2ccc(Br)cc2)C1` (configuration not stated), the displacement came out at 10.2%.

As to `CC(=O)CC(c1ccccc1)S(=O)(=O)c1ccccc1C` (configuration not stated), the displacement is 0.2%.

Take `COc1ccc(C2CC(=O)C3=C(C2)Nc2ccccc2NC3c2cccs2)cc1OC` (configuration not stated): the displacement is -4.5%.

Consider `C=CCOc1c(Br)cc(/C=C2/N=C(c3ccccc3)OC2=O)cc1OC`, for which the displacement was -4.9%.

For `CN1C(=O)NC(=O)/C(=C/c2ccc(-c3ccc(Cl)cc3)o2)C1=O`, the displacement is 37%.

Regarding `COc1cccc(CN2CCN(C(=O)c3cccc(Cl)c3)CC2)c1`, the displacement is 3.6%.

`COC(=O)c1ccc(/C=N/NC(=O)CCc2c(C)n[nH]c2C)cc1`: the displacement worked out at 4.2%.

For the compound `CN(C)c1ccc(/C=c2\sc3nc4ccccc4n3c2=O)cc1`, the displacement was found to be 107%.

As for `COc1cc(C=O)ccc1OC(C)c1ccccc1` (configuration not stated), the displacement was 1.1%.

For `COCC(=O)Nc1ccc2ccccc2c1`, the displacement was -2.7%.

Take `Cc1c(Cc2ccccc2)sc(NC(=O)c2ccc(-c3ccccc3)cc2)c1C(N)=O`: the displacement worked out at -1.3%.

As to `O=C(O)C(Cc1ccccc1)N1C(=O)/C(=C/c2ccc(Br)cc2)SC1=S` (configuration not stated), the displacement was 11.6%.

`COc1ccc(C)cc1NC(=O)COc1ccc(Br)cc1C`: the displacement worked out at 7.7%.

Consider `COc1ccc(NC(=O)C2=C(C)NC(=O)NC2c2cccc(OC)c2)cc1` (configuration not stated), for which the displacement stood at -15.9%.

Take `CC(C)Cc1nnc(NC(=O)Nc2ccc(Cl)c(Cl)c2)s1`: the displacement is 3.9%.

In the case of `COc1c(Cl)cc(Cl)cc1/C=C1\SC(NC(C)=O)=NC1=O`, the displacement was 74.7%.

As to `Cc1cccc(N2CCN(C(=O)Nc3ccc(Cl)c(Cl)c3)CC2)c1C`, the displacement came out at -0.9%.

In the case of `COc1cccc(C2C(C(=O)Nc3ccccc3)=C(C)N=c3s/c(=C\c4ccc(O)cc4)c(=O)n32)c1` (configuration not stated), the displacement is -6.7%.

On to `COc1cc2c(C)nc3c(c(C)nn3-c3ccccc3)c2cc1OC`, for which the displacement is 59.5%.

As for `COc1cc(/C=C2/SC(=S)N(CC(=O)O)C2=O)ccc1OCc1ccccc1`, the displacement is 1.7%.

Consider `Cc1ccc(Cl)cc1NC(=O)C(=O)NCc1ccco1`, for which the displacement is -13.4%.

Consider `COC(=O)c1cccc(N2C(=O)C=CC2=O)c1`, for which the displacement is 1%.

On to `CC1CC(C)CN(C(=O)c2ccc(Cl)cc2Cl)C1` (configuration not stated), for which the displacement was -3.8%.
